Sampled rows, rich in hits. Any-hit rate of the full collection: about 11%.
PNC assembly inh – High Content Assay for Compounds that inhibit the Assembly of the Perinucleolar Compartment; PC3M PTB-GFP, PNC prevalence imaging, 16 h; hits give low values; activity change (PNC), negative = inhibition, % at 10 µM; 140,000 compounds, 3.1% hits;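 active = readout at or below -70, meaning at least 70% loss of cells showing the perinucleolar compartment, a nuclear body marking cancer cells; inconclusive = readout between -30 and a set limit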;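 note: plate controls were DMSO wells for no effect and camptothecin positive control wells for full effect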
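Compounds are pinned in duplicate onto adhered PC3M cells stably expressing GFP-tagged PTB and incubated 16 h at 37 C. Cells are then fixed, nuclei stained with Hoechst, and PNC-positive cells counted.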
ALDH1A1 inh – qHTS Assay for Inhibitors of Aldehyde Dehydrogenase 1 (ALDH1A1) | Aldehyde dehydrogenase 1A1 (Homo sapiens), P00352 | Purified ALDH1A1, NADH fluorescence, propionaldehyde substrate | Potency, µM (titrated, usually from 75.3 µM), inactives show at the top dose activity, negative = inhibition, hits mostly inhibitors | 220,000 compounds, 7.3% hits | AID 1030, 2008;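 note: potency is the fitted concentration of half-maximal effect; plate controls were no enzyme wells and a reference inhibitor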
Target sequence (P00352 whole entry, looked up): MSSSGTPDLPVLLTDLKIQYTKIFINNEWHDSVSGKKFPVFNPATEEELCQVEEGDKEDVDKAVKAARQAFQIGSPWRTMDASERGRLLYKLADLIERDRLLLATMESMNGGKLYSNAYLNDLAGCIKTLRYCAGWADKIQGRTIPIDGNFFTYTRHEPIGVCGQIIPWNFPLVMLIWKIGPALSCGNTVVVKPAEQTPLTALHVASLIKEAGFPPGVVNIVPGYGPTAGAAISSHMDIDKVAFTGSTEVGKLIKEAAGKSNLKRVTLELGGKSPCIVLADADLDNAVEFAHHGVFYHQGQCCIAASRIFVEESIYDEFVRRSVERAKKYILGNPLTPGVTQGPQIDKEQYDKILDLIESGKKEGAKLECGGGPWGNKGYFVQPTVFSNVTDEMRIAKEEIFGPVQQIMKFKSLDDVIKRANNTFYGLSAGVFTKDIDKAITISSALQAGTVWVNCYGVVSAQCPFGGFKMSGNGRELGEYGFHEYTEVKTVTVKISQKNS
HPGD block – qHTS Assay for Inhibitors of HPGD (15-Hydroxyprostaglandin Dehydrogenase); 15-hydroxyprostaglandin dehydrogenase [NAD(+)] (Homo sapiens), P15428; purified HPGD, NADH fluorescence kinetic, PGE2 substrate; Potency, µM, inactives show top-dose activity change, negative = inhibition, usual class: inhibitors; 150,000 compounds, 4.3% hits; note: potency is the fitted concentration of half-maximal effect
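20 nM HPGD preincubated 15 min at room temperature with compound in 50 mM Tris-HCl pH 8, 0.01% Tween 20. Started with 1 mM NAD+ and 30 uM prostaglandin E2; NADH fluorescence (360/450 nm) read 5 times over 30-s intervals, last minus first.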
KDM4E inh – qHTS Assay for Inhibitors of Human Jumonji Domain Containing 2E (JMJD2E) | Lysine-specific demethylase 4E (Homo sapiens), B2RXH2 | JMJD2E catalytic domain, FDH-coupled NADH fluorescence (FDH is formaldehyde dehydrogenase) | Potency, µM (top dose mostly 57.1 µM), without a hit: at the highest dose activity change, negative = inhibition, usual class: inhibitors | 230,000 compounds, 1.6% hits | AID 2147, 2009;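 note: potency is the fitted concentration of half-maximal effect; 0% = wells with enzyme and -100% = buffer wells without enzyme; nearly all actives have a fitted effect of over 50% in size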
Numbers without * were called inactive; ? = inconclusive; . = no result given; [ ] = another dose, or the depositor's remark. Unless noted, calls come from the whole dose curve; as a rule, active = well fitted inhibition curve with a large enough effect (not every such curve was filed as active); inconclusive = small, poorly fitted or top-dose-only effect, or another doubt; inactive = no such curve, though single readings can be large or run the other way. Unless noted, % is set by controls: 0 for no effect and ±100 for the full control effect.

SMILES	PNC assembly inh	ALDH1A1 inh	HPGD block	KDM4E inh
CCO[C@@H]1OC(C(=O)NCc2ccccc2)=C[C@H](c2ccc3c(c2)OCO3)[C@H]1CCCO	.	14.1µM*	.	9.6%
S=C(NCc1cccnc1)Nc1cccc2ccccc12	-7.4	5.01µM*	-20.0%	?
COC(=O)c1c(NC(=O)Cn2nc(C(F)F)cc2C(F)F)sc(C)c1C	?	11.2µM*	28.2µM*	-17.6%
COC(CNC(=O)c1ccc2c(c1)ncn2-c1ccc(F)c(F)c1)OC	.	1.2%	.	7.8%
CC(=C/c1ccco1)/C=N/NC(=O)c1nnn(-c2nonc2N)c1CN(C)C	.	-5.2%	.	-22.0%
CC(=O)c1cccc(-n2c(CCC(=O)O)ccc2-c2cccs2)c1	52.1	7.94µM*	-9.2%	-13.2%
Fc1ccccc1CSc1nnc(-c2cccs2)o1	-18.0	-1.7%	28.2µM*	-17.4%
COc1cccc(/C=C2\SC(=S)N(CC3CCCO3)C2=O)c1 (stereo not given)	-19.3	3.16µM*	-19.7%	1.1%
COCCCN1C(=O)c2ccc(C(=O)Nc3cccc(OC)c3)cc2C1=O	31.3	1.58µM*	-13.1%	6.7%
COc1ccc(-n2c(SCC(N)=O)nnc2-c2ccc(NS(=O)(=O)c3ccc(C)cc3)cc2)cc1	-17.3	?	22.4µM*	2.8%
Cc1ccc2cc(CN(C(=O)c3ccco3)c3cccc(C)c3C)c(=O)[nH]c2c1	.	.	.	-27.5%
FC(F)(F)c1ccccc1NC(=S)Nc1cccc2cnccc12	.	25.1µM*	.	?
CCOc1ccccc1OCC(=O)NNC(=O)Cn1cnc2c1c(=O)n(C)c(=O)n2C	.	19.9%	.	6.0%
O=C1CC(c2ccccc2)c2ccccc21 (stereo not given)	.	-8.7%	.	4.0%
Cc1ccc(SCC(=O)Nc2ccccc2C(=O)O)cc1	-5.4	13.0%	-1.8%	8.0%
COc1ccc([N+](=O)[O-])c2c1CCN2C(=O)CC[C@H](N)C(=O)O	.	10.4%	-5.0%	-23.8%
Cc1noc(C)c1COC(=O)CCCOc1ccc(Cl)cc1Cl	-26.4	14.2%	17.8µM*	6.2%
Cc1ccc(-n2c(C)cc(C(=O)CSc3nncs3)c2C)cc1	?	5.5%	25.1µM*	?
CC1=Nn2c(nnc2-c2n[nH]c3c2CCC3)SC1	?	0.8%	-3.0%	-1.9%
CC1(C)[C@@H]2CC[C@@]1(C)C(=O)C2	.	?	-5.1%	11.0%
Cc1ccccc1N1Cc2ccccc2C1	-28.0	28.2µM*	?	4.8%
O=C(CSc1nc2scc(-c3ccco3)c2c(=O)n1-c1ccccc1)NCC1CCCO1 (stereo not given)	-6.3	12.6µM*	-9.2%	-1.7%
Nn1c(C2COc3ccccc3O2)n[nH]c1=S (stereo not given)	.	4.47µM*	.	?
Cc1cc(C)n(CCNC(=O)CC2C(=O)NCCN2Cc2ccccc2C(F)(F)F)n1 (stereo not given)	.	?	.	-14.9%
Cc1ccc(N2C(=O)[C@@H]3[C@H](C2=O)[C@H]2C=CC=NN2[C@@H]3C(=O)Nc2ccccc2)cc1	.	25.1µM*	.	-8.2%
SMILES	PNC assembly inh	ALDH1A1 inh	HPGD block	KDM4E inh
CCc1c(C#N)c(N)nc(SCC(=O)OCc2ccccc2)c1C#N	-22.6	-11.1%	?	-8.6%
CS(=O)(=O)N1CCC[C@@]2(CCN(c3ccccc3)C2)C1	.	?	-0.3%	.
COC(=O)c1ccc2c(=O)n(CCCN3CCOCC3)c(=S)[nH]c2c1	-7.2	?	-9.6%	-5.8%
CC(C)On1c(SCC(=O)N(C)C)nc2ccccc2c1=O	.	-3.6%	.	7.0%
CC(/C=C/c1ccco1)=N\NC(=O)c1cccnc1	-24.3	7.94µM*	-28.5%	?
CSc1sc(C)cc1/C=N/O	39.1	-5.1%	15.8µM*	12.6%
CCOc1cc(Cl)c(NC(=O)CC)cc1OCC	-113.8*	9.2%	-0.8%	1.1%
CC(=O)Nc1cccc(Oc2ccc3c(c2)C(=O)N(CCC(=O)O)C3=O)c1	-14.7	1.6%	25.1µM*	7.6%
CCc1ccccc1	.	-6.9%	-3.5%	.
FC(F)Oc1ccc(NC(=S)NNc2ccnc3cc(Cl)ccc23)cc1	.	8.91µM*	.	16.9%
CNc1ccccc(C(=O)/C=C/c2ccccc2OC)c1=O	52.3	10µM*	12.6µM*	?
CCCCSc1nnc(CSc2nc3nc(C)cc(C)n3n2)o1	-5.9	-7.2%	25.1µM*	0.1%
Cc1ccsc1C(=O)N1CCCC(C(=O)c2cc(F)ccc2F)C1 (stereo not given)	.	-8.6%	.	5.0%
COC(CN(C(=O)CCl)C(C(=O)NC1CCCCC1)c1ccc(C)cc1)OC (stereo not given)	20.3	?	-5.9%	-1.3%
Cc1cc(C)c(C#N)c(SCC(=O)OC2CCCCC2)n1	-83.3*	28.2µM*	15.8µM*	?
CCOC(=O)c1ccc(N2C(=O)C(CC(N)=O)N(CCc3ccc(OC)c(OC)c3)C2=S)cc1 (stereo not given)	.	-15.0%	.	?
CN(C)CCCSc1ccccc1NC(=O)/C=C\c1ccccc1	.	3.5%	-11.8%	-4.8%
Cc1ccc(S(=O)(=O)N(C)C)cc1NC(=O)Cn1c(CN2CCOCC2)nc2ccccc2c1=O	.	10.3%	.	-13.4%
CCN1CCN(C(=O)c2cc3c(=O)n(C)c4ccccc4c3n2C)CC1	-19.4	?	-7.7%	-20.9%
CN1CCN(NC(=O)c2ccc(S(=O)(=O)N3CC4(C)CC3CC(C)(C)C4)cc2)CC1 (stereo not given)	.	.	.	-6.1%
COc1cccc(/C=N/Nc2ncnc(Cl)c2N)c1O	?	2.7%	-10.2%	25.1µM*
Cc1cccc(C)c1NC(=S)NCCc1ccccn1	-105.2*	-3.9%	-9.5%	-4.2%
Cc1ccc(C)c(S(=O)(=O)Nc2ccc(C(N)=O)cc2)c1	.	?	.	-11.7%
CCn1nnnc1SCC(=O)N1c2ccccc2Sc2ccccc21	-0.1	12.6µM*	-6.0%	0.3%
C=C1C(=O)OC2CC1C(OC(C)=O)CC(C)=CCCC(C)=CCC[C@@]2(C)O (stereo not given in full)	.	?	-5.5%	-2.5%
COc1cccc(C(=O)Nc2cccc(-c3ccc4nncn4n3)c2)c1OC	.	0.8%	.	3.7%
O=C(NCc1ccco1)c1sc2cc(F)ccc2c1Cl	-13.1	-9.9%	25.1µM*	-6.3%
COc1ccc2c(Cl)cc(NC(=S)Nc3ccccc3)nc2c1	.	-6.2%[13.5 µM]	-12.9%	.

Source: PubChem BioAssay
